The results in this text go back to PubChem BioAssay (NCI).

Assay [1] can be described thus: NCI Yeast Anticancer Drug Screen. Data for the rad50 strain (AID 155).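 Note: 0% = growth of vehicle-only cultures of the same strain.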 The conditions noted are these: S. cerevisiae rad50 strain growth inhibition, hits give high values. Put shortly: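 DNA repair mutant yeast, compound exposure, growth read-out; inhibition is taken relative to vehicle.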
Assay [2] can be described thus: NCI Yeast Anticancer Drug Screen. Data for the mec2-1 strain (AID 157). Conditions: S. cerevisiae mec2-1 strain, hits give high values. The procedure, abridged: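 Strain: mec2-1 (DNA repair/cell cycle alteration). Compound exposure, then growth measured; inhibition expressed relative to vehicle.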
Assay [3] can be described thus: NCI Yeast Anticancer Drug Screen. Data for the sgs1 mgt1 strain (AID 161).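 Note: 0% = growth of cultures given vehicle only.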 The conditions noted are these: S. cerevisiae sgs1 mgt1 strain, hits give high values. Put shortly: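 Genetically altered yeast, compound exposure, growth inhibition relative to vehicle.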
A short description of assay [4]: NCI Yeast Anticancer Drug Screen. Data for the cln2 rad14 strain (AID 165).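 Note: 0% = growth equal to vehicle treated cultures.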 Conditions: S. cerevisiae cln2 rad14 strain, hits give high values. The procedure, abridged: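 Compounds are applied to the cln2 rad14 yeast strain, and growth is then compared with that of vehicle-treated cultures to give inhibition.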
Assay [5] is described as follows: NCI Yeast Anticancer Drug Screen. Data for the bub3 strain (AID 167). Conditions: S. cerevisiae bub3 mutant strain, hits give high values. Put shortly:
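In this screen, a yeast mutant lacking normal mitotic checkpoint function is challenged with compound. Relative growth versus vehicle gives the inhibition value.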

Assay [6] in a line: NCI Yeast Anticancer Drug Screen. Data for the mlh1 rad18 strain (AID 175). Conditions: S. cerevisiae mlh1 rad18 strain growth inhibition, hits give high values. Put shortly: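 Read-out is yeast growth inhibition, calculated against vehicle-only controls. The compound was applied to a strain engineered with DNA damage repair alterations.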
Where [7] appears, read: at 5.0 µM (retest, dose inferred, filed as 0.5).
Where [8] appears, read: at 50.0 µM (retest, dose inferred, filed as 5.0).

This is part of a sample that, as a whole, favours compounds with a hit. Of some 79,000 tested, about 15% had one in any assay. Unmarked numbers belong to inactive results. Activity calls are given as the source filed them. Cut-off read from the data, not from the text of the source: active = growth inhibition above about 70%; inactive = the rest.

As to `CCCSc1n[nH]c(=S)s1`, the growth inhibition in assay [1] (setting [7]) was -3%; in assay [1] (setting [8]), 5%; in assay [1] (at 50.0 µM), 27%; in assay [2] (setting [7]), 2%; in assay [2] (setting [8]), 30%; in assay [2] (at 50.0 µM), 53%. The growth inhibition in assay [3] (setting [7]) is -1%; in assay [3] (setting [8]) it was 46%; in assay [3] (at 50.0 µM), 73.1% (active); in assay [4] (setting [7]) it was -10%; in assay [4] (setting [8]), 29%; in assay [4] (at 50.0 µM), 32.6%. Besides, the growth inhibition was -6% in assay [5] (setting [7]); 13% in assay [5] (setting [8]); 52% in assay [5] (at 50.0 µM); -1% in assay [6] (setting [7]); 15% in assay [6] (setting [8]); 41.7% in assay [6] (at 50.0 µM).

`CC1CCCCC12C(C#N)(C#N)C2(C#N)C#N` (stereo not given): the growth inhibition is 22% in assay [1] (setting [7]); 90% (active) in assay [1] (setting [8]); 99.2% (active) in assay [1] (at 50.0 µM); 30% in assay [2] (setting [7]); 97% (active) in assay [2] (setting [8]); 99.3% (active) in assay [2] (at 50.0 µM). In addition, the growth inhibition is 33% in assay [3] (setting [7]); 97% (active) in assay [3] (setting [8]); 99.5% (active) in assay [3] (at 50.0 µM); 8% in assay [4] (setting [7]); 89% (active) in assay [4] (setting [8]); 99.2% (active) in assay [4] (at 50.0 µM). Moreover, the growth inhibition in assay [5] (setting [7]) is 43%; in assay [5] (setting [8]), 97% (active); in assay [5] (at 50.0 µM), 99.4% (active); in assay [6] (setting [7]) it was 41%; in assay [6] (setting [8]), 98% (active); in assay [6] (at 50.0 µM) it was 99.3% (active).

For the compound `O=C(O)c1ccc2c(O)c3ccccc3c(O)c2c1`, the growth inhibition in assay [1] (setting [7]) is 3%; in assay [1] (setting [8]) it was 72% (active); in assay [1] (at 50.0 µM) it was 99.6% (active); in assay [2] (setting [7]), 1%; in assay [2] (setting [8]), 41%; in assay [2] (at 50.0 µM), 99.5% (active). Also, the growth inhibition in assay [3] (setting [7]) was 3%; in assay [3] (setting [8]), 52%; in assay [3] (at 50.0 µM), 99.6% (active); in assay [4] (setting [7]), 4%; in assay [4] (setting [8]), 50%; in assay [4] (at 50.0 µM) it was 93.5% (active). Further, the growth inhibition in assay [5] (setting [7]) was 21%; in assay [5] (setting [8]), 57%; in assay [5] (at 50.0 µM), 99.5% (active); in assay [6] (setting [7]), 5%; in assay [6] (setting [8]) it was 65%; in assay [6] (at 50.0 µM), 99.2% (active).

As to `CC(/C=C/c1ccco1)=N\NC(=S)NCC(C)C`, the growth inhibition in assay [1] (setting [7]) is 13%; in assay [1] (setting [8]), 80% (active); in assay [1] (at 50.0 µM), 63.5%; in assay [2] (setting [7]), -20%; in assay [2] (setting [8]) it was 53%; in assay [2] (at 50.0 µM) it was 61.9%. The growth inhibition in assay [3] (setting [7]) was 38%; in assay [3] (setting [8]), 86% (active); in assay [3] (at 50.0 µM), 81.2% (active); in assay [4] (setting [7]), 16%; in assay [4] (setting [8]), 61%; in assay [4] (at 50.0 µM), 64.4%. Also, the growth inhibition is 30% in assay [5] (setting [7]); 87% (active) in assay [5] (setting [8]); 83.5% (active) in assay [5] (at 50.0 µM); 25% in assay [6] (setting [7]); 88% (active) in assay [6] (setting [8]); 75.5% (active) in assay [6] (at 50.0 µM).

As to `COC1=CC23C=CC1[C@@H](c1ccccc1)C2=C(C)C(=O)N3C(=O)NC1CCCCC1` (stereo not given in full), the growth inhibition in assay [1] (setting [7]) is 21%; in assay [1] (setting [8]), 21%; in assay [1] (at 50.0 µM) it was 71.1% (active); in assay [2] (setting [7]) it was -4%; in assay [2] (setting [8]) it was -4%; in assay [2] (at 50.0 µM), 68.2%. The growth inhibition is 1% in assay [3] (setting [7]); 1% in assay [3] (setting [8]); 63.8% in assay [3] (at 50.0 µM); 5% in assay [4] (setting [7]); 5% in assay [4] (setting [8]); 29.8% in assay [4] (at 50.0 µM). Further, the growth inhibition in assay [5] (setting [7]) was -8%; in assay [5] (setting [8]) it was -8%; in assay [5] (at 50.0 µM), 65%; in assay [6] (setting [7]) it was -4%; in assay [6] (setting [8]), -4%; in assay [6] (at 50.0 µM), 50.6%.

On to `O=C(OCCCC(C(=O)c1ccccc1)=P(c1ccccc1)(c1ccccc1)c1ccccc1)c1ccccc1`, for which the growth inhibition is 35% in assay [1] (setting [7]); 99% (active) in assay [1] (setting [8]); 84.8% (active) in assay [1] (at 50.0 µM); 36% in assay [2] (setting [7]); 99% (active) in assay [2] (setting [8]); 36.8% in assay [2] (at 50.0 µM). Moreover, the growth inhibition was 33% in assay [3] (setting [7]); 99% (active) in assay [3] (setting [8]); 61.5% in assay [3] (at 50.0 µM); 6% in assay [4] (setting [7]); 98% (active) in assay [4] (setting [8]); 9.75% in assay [4] (at 50.0 µM). The growth inhibition in assay [5] (setting [7]) is 14%; in assay [5] (setting [8]) it was 99% (active); in assay [5] (at 50.0 µM), 23.4%; in assay [6] (setting [7]), 50%; in assay [6] (setting [8]), 99% (active); in assay [6] (at 50.0 µM), 54.8%.

Take `CCCCCC/C=C\CCCCCCCCCc1c(O)c(OC)cc(O)c1CN(C)C`: the growth inhibition is 5% in assay [1] (setting [7]); 94% (active) in assay [1] (setting [8]); 80.7% (active) in assay [1] (at 50.0 µM); -17% in assay [2] (setting [7]); 94% (active) in assay [2] (setting [8]); 88.3% (active) in assay [2] (at 50.0 µM). For the same compound, the growth inhibition is 15% in assay [3] (setting [7]); 96% (active) in assay [3] (setting [8]); 87.1% (active) in assay [3] (at 50.0 µM); 13% in assay [4] (setting [7]); 30% in assay [4] (setting [8]); 86.2% (active) in assay [4] (at 50.0 µM). The growth inhibition in assay [5] (setting [7]) was 5%; in assay [5] (setting [8]), 96% (active); in assay [5] (at 50.0 µM), 80.8% (active); in assay [6] (setting [7]) it was 2%; in assay [6] (setting [8]) it was 94% (active); in assay [6] (at 50.0 µM), 79.6% (active).

For `CC(=O)OCC(C(N)=O)(c1ccccc1)c1ccccc1`, the growth inhibition in assay [1] (setting [7]) is -5%; in assay [1] (setting [8]), 1%; in assay [1] (at 50.0 µM), -2.6%; in assay [2] (setting [7]), -2%; in assay [2] (setting [8]), 2%; in assay [2] (at 50.0 µM), -10%. Further, the growth inhibition in assay [3] (setting [7]) was -1%; in assay [3] (setting [8]) it was -5%; in assay [3] (at 50.0 µM), 12.8%; in assay [4] (setting [7]) it was -5%; in assay [4] (setting [8]), -3%; in assay [4] (at 50.0 µM) it was 91.5% (active). For the same compound, the growth inhibition is -7% in assay [5] (setting [7]); -1% in assay [5] (setting [8]); 2.8% in assay [5] (at 50.0 µM); -6% in assay [6] (setting [7]); -6% in assay [6] (setting [8]); 11% in assay [6] (at 50.0 µM).

As to `OC(C1CCC=NN1C(O)(C(F)(F)F)C(F)(F)F)(C(F)(F)F)C(F)(F)F` (stereo not given), the growth inhibition in assay [1] (setting [7]) is 8%; in assay [1] (setting [8]) it was 86% (active); in assay [1] (at 50.0 µM), 89.7% (active); in assay [2] (setting [7]), -3%; in assay [2] (setting [8]) it was 71% (active); in assay [2] (at 50.0 µM), 83.1% (active). Also, the growth inhibition in assay [3] (setting [7]) is -2%; in assay [3] (setting [8]) it was 69%; in assay [3] (at 50.0 µM), 87.7% (active); in assay [4] (setting [7]), 12%; in assay [4] (setting [8]), 58%; in assay [4] (at 50.0 µM) it was 78.8% (active). Moreover, the growth inhibition in assay [5] (setting [7]) is -6%; in assay [5] (setting [8]), 78% (active); in assay [5] (at 50.0 µM) it was 92.5% (active); in assay [6] (setting [7]), 9%; in assay [6] (setting [8]), 87% (active); in assay [6] (at 50.0 µM), 94% (active).

For `CCC(/C=C/c1ccccc1)=N\Nc1ccccc1`, the growth inhibition in assay [1] (setting [7]) is 11%; in assay [1] (setting [8]), 89% (active); in assay [1] (at 50.0 µM) it was 47.7%; in assay [2] (setting [7]), -10%; in assay [2] (setting [8]), 83% (active); in assay [2] (at 50.0 µM) it was 79% (active). For the same compound, the growth inhibition in assay [3] (setting [7]) was 1%; in assay [3] (setting [8]) it was 91% (active); in assay [3] (at 50.0 µM), 34.1%; in assay [4] (setting [7]), -27%; in assay [4] (setting [8]), 76% (active); in assay [4] (at 50.0 µM) it was -12.3%. Further, the growth inhibition in assay [5] (setting [7]) is -15%; in assay [5] (setting [8]), 90% (active); in assay [5] (at 50.0 µM), 87.3% (active); in assay [6] (setting [7]), -13%; in assay [6] (setting [8]) it was 95% (active); in assay [6] (at 50.0 µM), 74.4% (active).
